14 compounds from PubChem BioAssay (NCI) can be followed below.

The panel holds about 83,000 compounds, 20% with a hit somewhere; the sample as a whole holds those more often.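 48-hour exposure, single concentration, 96-well plates; percent growth endpoint where 0 means no net growth. Active: below 10.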 A number with no mark means an inactive call.

The assay has as its system PC-3 prostate. Kind of assay: NCI-60 one-dose screen, 48 h (100 = growth as untreated, 0 = no growth, -100 = all killed). Conditions: 10 µM unless noted.
For the compound `Nc1ccc(S(=O)(=O)c2ccc(NO)cc2)cc1`, the growth was 96.8%.

For the compound `COc1cc(NC(C)CCCN)c2nccc(C)c2c1OC` (centres undefined), the growth was 72.3%.

For the compound `CCCC(=O)NNc1[nH]c(-c2cc(OC)c(OC)c(OC)c2)cc1C(=O)OCC`, the growth was 111%. In the case of `CC(C)OC(=O)c1ccc2n1CCCc1cnc(Nc3ccccc3)nc1-2` it was 75.7%; in that of `COC(=O)c1ccc2[nH]c(O)c(C(=Nc3ccc(N(C)C(=O)CN4CCN(C)CC4)cc3)c3ccc(OC)cc3)c2c1`, 28.7%. Take `CC(=O)c1cc(Nc2cc(C)nc(N)n2)cc(C(C)=O)c1`: the growth was 107%.

In the case of `CCOC(=O)C1=C(C(F)(F)F)NC(=S)NC1CN1C(=O)c2ccccc2C1=O` (centres undefined), the growth is 90.5%. In the case of `CC(C)OC(=O)[C@H](C)N[P@@](=O)(OC[C@@]1(C)O[C@@H](n2cc(F)c(N)nc2=O)C[C@@H]1O[P@](=O)(N[C@@H](C)C(=O)OC(C)C)Oc1ccccc1)Oc1ccccc1` it was 71.4%; in that of `COc1ccc(Cn2cc3c(c2-c2ccccc2)CCc2cnoc2-3)cc1OC`, 26.5%; in that of `CC1C(=O)CCCC1=O`, 108%. Next, `Brc1ccc(-c2nc3ccccc3s2)cc1`: 83.6%. Next, `O=C(Nc1cccc(Cn2c(=O)[nH]c3ccc(Oc4ncccn4)cc3c2=O)c1)c1ccc(Cl)cc1`: 46.2%; `Cc1ccc(S(=O)(=O)Nc2cccc(Cn3c(=O)[nH]c4ccc(Oc5ncccn5)cc4c3=O)c2)cc1`: 52%. With `CC1(C)Oc2cc3oc(=O)ccc3cc2C[C@@H]1OCCOS(=O)(=O)c1ccc(C#N)cc1`, the growth is 87.3%.
